From PubChem BioAssay AID1259415 (National Center for Advancing Translational Sciences (NCATS), 2018)
Values joined by “and” are separate entries in the source; they are usually repeats but may differ in a detail not shown here. Identical values can stand only once. Out of some 410,000 compounds screened, about 18,000 (4.4%) were called active. Not shown: some 7% with an inconclusive outcome. This excerpt belongs to a sample that is enriched for actives. A number with no mark means an inactive call. No stated cut-off is given here; in the data, active means activity change below about -60%; inconclusive means no clear call, values can overlap the other calls; inactive means above about -39%.
On the % scale 0 is the no-effect control and ±100 the full control effect.

Assay: qHTS Assay for inhibitors of the human cytomegalovirus (HCMV)
Conditions: HFF cells, HCMV-luciferase reporter, 72 h; at 57.5 µM; active compounds read low
How it was run: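 Steps: HFFs plated, 16 h 37C; compounds added; HCMV-luciferase added to MOI 1 PFU/cell; 72 h 37C; OneGlo reagent, 5 min room temperature; luminescence read, normalized to controls.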
In the case of `Nc1ncc(S(=O)(=O)Nc2ccc(OC(F)(F)F)cc2)cn1`, the activity change, negative = inhibition is reported as 4.7%. Compound `COC(=O)[C@@H]1[C@@H](CO)[C@@H]2Cn3c(ccc(Br)c3=O)[C@H]1N2C(=O)c1cnccn1` has an activity change, negative = inhibition of 13.3%. In the case of `O=C(C1CCN(S(=O)(=O)c2cnc[nH]2)CC1)N1CCN(Cc2ccc3c(c2)OCO3)CC1`, the activity change, negative = inhibition is reported as 9.71%. With `COc1ccc(CCNCc2c(-c3ccccc3)n(C)c3ccccc23)cc1` the activity change, negative = inhibition was -5.91%. For `O=C(NCCc1csc(-c2ccc(C(F)(F)F)cc2)n1)C(=O)Nc1ccc(F)c(Cl)c1`, the activity change, negative = inhibition was -16.3%. With `Cn1nccc1C(=O)NC1CCCc2c1cnn2-c1ccc(F)cc1F` (centres undefined) the activity change, negative = inhibition was -81.5% (active). For `COc1ccc(C(=O)Nc2ccc3nc(N4CCCCC4)cc(C)c3c2)cc1OC`, the activity change, negative = inhibition was -31.4% and -29.2%. Work on `CCN1CCC(N(Cc2ccc(F)cc2)C(=O)Nc2cc(C)ccc2C)CC1` yielded an activity change, negative = inhibition of -23.7%. With `CCOc1ccccc1N(CC)C(=O)c1cc2ccc3cccnc3c2[nH]1` the activity change, negative = inhibition was 36.8%. With `Cc1ccc(NC(=O)CCNC(=O)c2ccc([N+](=O)[O-])cc2)cc1S(=O)(=O)N1CCOCC1` the activity change, negative = inhibition was -102% (active). Compound `Cn1c(=O)c(=O)n(C)c2cc(NC(=O)c3ccccc3Br)ccc21` has an activity change, negative = inhibition of -5.7%. For `c1ccc(Cc2nn3c(Cn4cnc5ccccc54)nnc3s2)cc1`, the activity change, negative = inhibition was -65.2% (active). With `CC(C)(C)c1nnc2sc(SCC(O)=C(C#N)c3nc4ccccc4[nH]3)nn2c1=O` the activity change, negative = inhibition was -4.66%. For `COc1ccccc1NC(=O)CSC1=Nc2ccccc2C2=NC(CC(=O)NCc3cccs3)C(=O)N12` (centres undefined), the activity change, negative = inhibition was 11.4%. In the case of `CCc1ccc(NS(=O)(=O)c2ccc3[nH]cc(C(=O)NCCc4cccc(C)c4)c(=O)c3c2)cc1`, the activity change, negative = inhibition is reported as 93.7%. With `O=C(C(=O)N1CCN(c2ccccc2)CC1)c1ccc2c(c1)OCO2` the activity change, negative = inhibition was -64.4% (active). With `CCCc1nn2c(=O)cc(COC(=O)c3ccc(NC(=O)C(C)Oc4ccccc4)cc3)nc2s1` (centres undefined) the activity change, negative = inhibition was -18.3%. With `Cc1c(Cl)c([N+](=O)[O-])nn1CC(=O)NCC1CCCO1` (centres undefined) the activity change, negative = inhibition was 35.2%. Compound `O=C(CN1CCN(S(=O)(=O)c2ccc3ccccc3c2)CC1)NC(=O)NC1CCCCC1` has an activity change, negative = inhibition of -4.61%. With `O=C(NNC(=S)NC(=O)c1cn(-c2ccccc2)nc1-c1ccccc1)c1ccncc1` the activity change, negative = inhibition was 21.1%. Work on `O=C(CSc1ccc(/C=N/NC(=O)c2cccc(F)c2)o1)Nc1ccccc1` yielded an activity change, negative = inhibition of -21.6%. In the case of `O=[N+]([O-])c1cnc2ccc3ccccc3c2c1`, the activity change, negative = inhibition is reported as -96.3% (active). With `CCc1ccccc1NC(=O)N1CCN(C(=O)c2nsc3ccccc23)CC1` the activity change, negative = inhibition was 0% (active). With `CC(C)NC(=O)C1CCC(Cn2c(=O)c3sccc3n(Cc3ccc(F)cc3)c2=O)CC1` (centres undefined) the activity change, negative = inhibition was 23.5%. In the case of `CCC(=O)N1CCN(c2ccccc2NC(=O)COc2cccc(C)c2C)CC1`, the activity change, negative = inhibition is reported as -63.8% (active). For `COc1cccc(/C=N/Nc2ncc(C(F)(F)F)cc2Cl)c1O`, the activity change, negative = inhibition was -102% (active). Compound `Cc1ccc(S(=O)(=O)NC(C(=O)N2CCOCCOCCOCCOCC2)c2ccccc2)cc1` (centres undefined) has an activity change, negative = inhibition of -14.3%. Compound `CSc1ccc(CNCCN2CCOCC2)cc1` has an activity change, negative = inhibition of 0%. For `CCOc1ccc(NC(=O)CSc2c3c(nc4ccccc24)CCCC3)cc1`, the activity change, negative = inhibition was -11.9%. In the case of `COc1ccc(NC(=O)CSc2nc3ccccc3[nH]2)cc1`, the activity change, negative = inhibition is reported as 2.79%. Work on `Cc1ccc2cccc(NC(=O)c3cccc4ccccc34)c2n1` yielded an activity change, negative = inhibition of -10.4%. Compound `Cc1ccc2c(=O)c(C(=O)c3ccc(Cl)cc3)cn(CC(=O)NC3CCCCC3)c2n1` has an activity change, negative = inhibition of -0.369%. With `CCc1ccc(NC(=O)c2cc3c(=O)n(Cc4cccnc4)ccc3nc2C)cc1` the activity change, negative = inhibition was -20.1%. Work on `COc1ccc(/C=N/OCc2ccccc2C#N)c(OC)c1` yielded an activity change, negative = inhibition of 50.3%. With `Cc1cc2c(cc1S(=O)(=O)CCC(=O)Nc1ccc(OC(F)(F)F)cc1)OCC(=O)N2` the activity change, negative = inhibition was 5.03%. `CC(C)(C)OC(=O)N1CCC(c2c(C(=O)NCc3ccccn3)cnn2-c2ccc(F)cc2)CC1` gave an activity change, negative = inhibition of 14.7%. `Cc1ccc(S(=O)(=O)N(C)C)cc1NC(=O)c1ccccc1Br` gave an activity change, negative = inhibition of -5.46%. Compound `O=S1(=O)c2c(cccc2N2CCCC2)O[C@H](COCc2ccccc2)CN1C1CC1` has an activity change, negative = inhibition of -34%. For `Cc1ccc(C2NC(C(=O)O)CS2)cc1` (centres undefined), the activity change, negative = inhibition was -64.5% (active). With `Cc1cc(S(=O)(=O)N2CCOCC2)ccc1OCC(=O)N1CCOCC1` the activity change, negative = inhibition was -17.6%. For `O=C(Cn1nc(C(F)(F)F)c2c1CCC2)NCc1ccc(F)cc1`, the activity change, negative = inhibition was -0.659%. In the case of `COc1ccc(CNC(=O)c2cc3c(=O)[nH]c4ccccc4c3s2)cc1`, the activity change, negative = inhibition is reported as -6.89%. With `Cc1ccc(NC(=O)CN2c3ccccc3S(=O)(=O)c3ccccc32)cc1F` the activity change, negative = inhibition was 18.3%. For `CCC1CCC2(CC1)NC(=O)N(CC(=O)Nc1ccc(OC)cc1)C2=O` (centres undefined), the activity change, negative = inhibition was -8.02%. `CC(NC(=O)c1ccco1)c1ccc2c(c1)OCO2` (centres undefined) showed an activity change, negative = inhibition of 11.5%. `Cc1csc2nc(COC(=O)c3ccc(NC(=O)COc4ccccc4F)cc3)cc(=O)n12` showed an activity change, negative = inhibition of 14.4%. With `COC(=O)C1(C)CC1(c1ccccc1)c1ccccc1` (centres undefined) the activity change, negative = inhibition was 13.4%. For `CCOC(=O)C1=C(CC)Nc2ccccc2N=C1N`, the activity change, negative = inhibition was 40.2%. `CC(=O)c1c(C)n(S(=O)(=O)c2ccc(Cl)cc2)c2ccc(NS(=O)(=O)c3ccc(Cl)cc3)cc12` showed an activity change, negative = inhibition of 1.89%. In the case of `CN(CC(=O)Nc1ccc(C(N)=O)cc1)S(=O)(=O)c1ccc2c(c1)OCCO2`, the activity change, negative = inhibition is reported as 21.6%. For `Clc1ccc(-n2nnnc2-c2cnc(-c3ccccn3)nc2-c2cccs2)cc1`, the activity change, negative = inhibition was -103% (active). With `Cc1ccc(OCCCCN2CCCCC2)c(Br)c1` the activity change, negative = inhibition was -23.7%. Compound `Cc1ccc(CNC(=O)c2c(O)nc3c(C)cccn3c2=O)cc1` has an activity change, negative = inhibition of 5.82%. `CCCNC(=O)C[C@@H]1CC[C@@H]2[C@H](COC[C@H](O)CN2C(=O)c2cc(Cl)cc(Cl)c2)O1` showed an activity change, negative = inhibition of -17.8%. `CN(C(=O)CSc1nc2ccccc2n1Cc1ccccc1C#N)c1ccccc1` gave an activity change, negative = inhibition of -3.45%. In the case of `O=c1c2ccccc2nc2n1C(CSc1ccc(Cl)cc1)CN2` (centres undefined), the activity change, negative = inhibition is reported as 59.6%. For `O=C(Nc1ccc(CSc2ccccc2)cc1)c1ccc(CN2CCOCC2)cc1`, the activity change, negative = inhibition was -79.7% (active). For `CCn1c(SCC(=O)NC2CCCC2)nnc1-c1ccoc1C`, the activity change, negative = inhibition was -17.9%. `O=C(CSc1ncc(S(=O)(=O)c2ccc(Br)cc2)c(=O)[nH]1)Nc1ccc2c(c1)OCCO2` gave an activity change, negative = inhibition of 3.97%. For `Cc1ccc(NC(=O)Nc2sc3nc4n(c(=O)c3c2C)CCC(C)CC4)c(Cl)c1` (centres undefined), the activity change, negative = inhibition was -0.215%. For `Cc1ccc(C(=O)NC2CCCC(C)C2C)cc1S(=O)(=O)N1CCCCC1` (centres undefined), the activity change, negative = inhibition was -22.8%. For `Oc1ccc(Br)cc1/C=N/Nc1ccccn1`, the activity change, negative = inhibition was -97% (active). In the case of `CCn1ccnc1CN(C)C(=O)c1cc(COc2ccc(Cl)cc2OC)on1`, the activity change, negative = inhibition is reported as 1.37%. With `Cc1ccccc1CNC(=O)Cn1c(C)c2cnn(-c3ccccc3)c(=O)c2c1C` the activity change, negative = inhibition was -13%. With `COc1ccc(/C=N/Nc2ccccc2C(=O)O)cc1` the activity change, negative = inhibition was -64.5% (active). `O=C(Nc1nnc(-c2ccccc2F)s1)c1ccccc1F` showed an activity change, negative = inhibition of 85%. Work on `O=C(CSc1nnc(SCc2ccc(Cl)cc2)s1)N/N=C/c1ccccc1Cl` yielded an activity change, negative = inhibition of 13.9%. With `CCOc1ccc(C2C3=C(CCCC3=O)N(CC(=O)O)C3=C2C(=O)CCC3)cc1` the activity change, negative = inhibition was -23.6%. Work on `Cn1nccc1NS(=O)(=O)c1ccc(F)cc1` yielded an activity change, negative = inhibition of 19.9%. Compound `CCOc1ccccc1N(CC(=O)NC1CCCCC1)C(=O)CCCC(=O)Nc1ccccn1` has an activity change, negative = inhibition of -7.08%. `Cc1cc(C)c(NC(=O)Cn2c(SCC(=O)NCc3ccccc3)nc3ccccc32)c(C)c1` gave an activity change, negative = inhibition of -0.705%. For `Cc1cc(C)c2nc3nc(C)cc(C)c3c(N)c2c1`, the activity change, negative = inhibition was -100% (active). In the case of `CCCC(=O)n1nc(NCc2ccc(OC)cc2)nc1NCc1ccc(OC)cc1`, the activity change, negative = inhibition is reported as -26.6%. `CC(C)c1ccc(NC(=O)c2ccc(Cn3nc(N4CCN(c5ccccc5)CC4)ccc3=O)o2)cc1` showed an activity change, negative = inhibition of -19.5%. With `CN(C)CCNC(=O)c1ccc(Cl)c2cc3ccccc3nc12` the activity change, negative = inhibition was -98.5% (active). Work on `COc1ccc(-c2ccc(=O)n(CC(=O)Nc3ccc(Br)cc3F)n2)cc1` yielded an activity change, negative = inhibition of -10.5%. With `COC(=O)c1ccc(S(=O)(=O)N2CCC(c3nc4ccccc4o3)CC2)cc1` the activity change, negative = inhibition was -36.4%. For `CCN(CC)c1ccc(/C=N/NC(=O)c2cnccn2)c(O)c1`, the activity change, negative = inhibition was -98.7% (active). Compound `Cc1c(C)c(C)c(S(=O)(=O)N2CCC3(CC2)OCCO3)c(C)c1C` has an activity change, negative = inhibition of -6.48%. For `C[C@@H]1CN([C@@H](C)CO)C(=O)c2cc(NC(=O)C3CC3)ccc2O[C@H]1CN(C)C`, the activity change, negative = inhibition was 34.3%. `Cc1cccc(NC(=O)Cn2c(C(F)(F)F)nc3ccccc32)c1C` gave an activity change, negative = inhibition of -9.72%. Compound `COc1ccc(Cl)cc1NC(=O)C(C)Sc1nc2c(c(=O)[nH]1)CCCC2` (centres undefined) has an activity change, negative = inhibition of 12.7%. Compound `COc1cccc(NC(=O)CSC2=Nc3ccccc3C3=NC(CC(=O)NC4CCCCC4)C(=O)N23)c1` (centres undefined) has an activity change, negative = inhibition of 14%. `CC(Sc1ccc(S(=O)(=O)N2CCN(C)CC2)cn1)C(=O)NC1CCCC(C)C1C` (centres undefined) gave an activity change, negative = inhibition of -4.06%. In the case of `COc1ccc(-c2cc(C(=O)NCc3cc(OC)c(OC)c(OC)c3)[nH]n2)cc1`, the activity change, negative = inhibition is reported as 3.93%. `Cc1ccc(Cn2c(=O)n(-c3ccc(C)cc3)c(=O)c3c2c2cc(C)ccc2n3C)cc1` gave an activity change, negative = inhibition of 5.49%. Work on `CC(=O)Nc1cccc(NC(=O)c2ccc3c(c2)CCN3S(C)(=O)=O)c1` yielded an activity change, negative = inhibition of 40.6%. With `Cc1cc(C(=O)N2CCC(C(=O)O)CC2)c(C(F)(F)F)o1` the activity change, negative = inhibition was 0.635%. For `COc1cc(C(=O)Nc2ccc(-n3c(C)nc4ccccc4c3=O)cc2)cc(OC)c1OC`, the activity change, negative = inhibition was -1.41%.
